# From PubChem BioAssay AID588689 (Southern Research Specialized Biocontainment Screening …, 2011)
# Hit rate of the full screen: of about 340,000 compounds, about 1,000 (0.29%) were called active. Rule as the data show it: inconclusive = inhibition above about 29% without an active follow-up result; inactive = below that. These entries were drawn from the full list. Measured potencies and affinities stand elsewhere.
# Target: Genome polyprotein (Dengue virus type 2 (strain 16681-PDK53)) (UniProt P29991)
# Assay: flavivirus cap methylation enzyme inhibition – biochemical, confirmation dose response, primary screen (AID 588689)
# Details: Dengue-2 NS5 methyltransferase capping enzyme assay, at 25 µM, stronger effect = higher value
# [1] = measured here: pilot screen replicate inhibition
SMILES,inhibition,inhibition [1]
NC(=O)c1ccc(NC(=O)c2cccc(Oc3ccccc3)c2)cc1,-7.28% (inactive),–
CCn1c(CC(=O)Nc2ccccc2)nnc1SCc1nc2ccccc2c(=O)[nH]1,-0.79% (inactive),–
Nc1ncnc2c1ncn2[C@@H]1O[C@H](CNC(=O)[C@H](N)Cc2cscn2)[C@@H](O)[C@H]1O,-4.56% (inactive),–
NC(=O)c1cc([N+](=O)[O-])ccc1NCc1cccc(N)c1,-0.8% (inactive),–
COC(=O)Cn1c(=NC(=O)c2ccc(Cl)s2)sc2cc(C)ccc21,4.02% (inactive),–
O=C(NC(=S)NCc1ccccc1)c1ccccc1[N+](=O)[O-],-9.35% (inactive),–
O=C(NCCc1ccccc1)C(=O)Nc1ccc2c(c1)OCCO2,-12.2% (inactive),–
O=C(c1ccc(Cl)c(Cl)c1)N1CCN(c2ccccn2)CC1,-2.38% (inactive),–
COCCN(C(=O)CSc1nnc(-c2ccccc2F)n1N)c1c(N)n(Cc2ccccc2)c(=O)[nH]c1=O,11.2% (inactive),–
CCOc1ccc(OCCCC(=O)NCCOc2ccccc2OC)cc1,-5.46% (inactive),–
Cc1cccc(OCC(=O)NC(=S)Nc2ccc(S(=O)(=O)NC3CCCCC3)cc2)c1,0% (inactive),–
CC(C)(C)C(=O)CSc1nc2c(c(-c3cccs3)c1C#N)CCC2,-8.9% (inactive),–
CN1CCc2nc(SC(C(=O)O)c3ccccc3)c(C#N)c(-c3cccs3)c2C1 (centres undefined),23.2% (inactive),–
Cc1ccc(CNC(=O)CCS(=O)(=O)c2ccc(Br)cc2)cc1,-2.71% (inactive),–
Cc1nc2ccccc2c(=O)n1NC(=O)c1ccc(C(C)(C)C)cc1,-7.84% (inactive),–
O=C(O)CC(NC(=O)C12CC3CC(CC(C3)C1)C2)c1cccc([N+](=O)[O-])c1 (centres undefined),4.1% (inactive),–
CCN=C1S/C(=C\c2ccc(-c3cccc(C(=O)O)c3)o2)C(=O)N1CC,0.91% (inactive),–
O=C(O)c1cccc(-c2ccc(/C=C3/SC(=Nc4ccccc4)N(Cc4cccnc4)C3=O)o2)c1,3.26% (inactive),–
COc1ccc(C(=O)CN2C(=O)NC3(CCCc4ccccc43)C2=O)cc1 (centres undefined),-6.6% (inactive),–
O=C(O)Cn1c(CC(=O)N2CCCC2)nc2ccccc21,2.7% (inactive),–
O=[N+]([O-])c1ccccc1-c1ccc(/C=N/n2cnnc2)o1,1.62% (inactive),–
CCOC(=O)c1cc(-c2ccc(/C=C3/C(=O)NC(=O)C(C#N)=C3C)o2)ccc1Cl,44.5% (inactive),–

SMILES,inhibition,inhibition [1]
N#C/C(=C\c1ccc(-c2ccccc2[N+](=O)[O-])o1)C(N)=O,-6.96% (inactive),–
CC1=C(C#N)C(=O)NC(=O)/C1=C\c1ccc(-c2ccc(C)cc2[N+](=O)[O-])o1,23.7% (inactive),–
N#C/C(=C/c1ccc(-c2ccccc2[N+](=O)[O-])o1)C(N)=O,-17.5% (inactive),–
O=C(O)/C(=C\c1ccc(-c2ccccc2[N+](=O)[O-])o1)c1ccccc1,25.4% (inactive),–
CCN1C(=O)[C@H]2[C@@H](c3ccc(C)cc3)N3C(=O)N(c4cccc(Cl)c4)C(=O)[C@@]3(Cc3ccccc3)[C@H]2C1=O,0% (inactive),–
NC(=O)CSc1oc(-c2ccc(F)cc2)nc1S(=O)(=O)c1ccccc1,-9.82% (inactive),–
Cc1ccccc1NC(=O)C1CCC(=O)N1 (centres undefined),-6.11% (inactive),–
O=C(CNC(=O)c1cccc(S(=O)(=O)N2CCc3ccccc32)c1)Nc1ccccc1Br,2.25% (inactive),–
CSc1ccc(/C=N/Nc2ccc(Cl)c(C(=O)O)c2)cc1,-1.45% (inactive),–
O=C(O)c1cc(N/N=C/c2ccncc2)ccc1Cl,-3.81% (inactive),–
COC(=O)C1SCC2C(=O)N(Cc3ccc(F)cc3)CC(=O)N21 (centres undefined),-5.39% (inactive),–
Cn1c(SCC(=O)Nc2ccc3nc(SCC(=O)N4CCCC4)sc3c2)nnc1-c1ccc(N)cc1,9.65% (inactive),–
O=c1c2ccccc2nc(SCc2cc([N+](=O)[O-])cc3c2OCOC3)n1-c1ccccc1,-2.94% (inactive),–
COc1ccc(OC)c(NC(=O)Nc2cccnc2)c1,1.62% (inactive),–
Cc1cc(C)c(NC(=O)CN2C(=O)NC3(CCCCC3)C2=O)c(Cl)c1,-4.81% (inactive),–
CCCCn1nc(NS(=O)(=O)c2cccc3nonc23)c2cc3cccc(C)c3nc21,27.8% (inactive),–
CCCn1nc(NS(=O)(=O)c2cccc3nonc23)c2cc3ccccc3nc21,0.45% (inactive),–
COc1ccc(S(=O)(=O)NCC2CCCN(C(=O)CSC)C2)cc1 (centres undefined),-2.61% (inactive),0.01%
C=CCN(C(=O)Cc1cccs1)c1nc(-c2ccc(S(C)(=O)=O)cc2)cs1,-10.3% (inactive),–
Cc1[nH][nH]c(=O)c1C(c1ccc(-c2ccccc2C(=O)O)o1)c1c(C)[nH][nH]c1=O,39% (inactive),–
Cc1[nH][nH]c(=O)c1C(c1ccc(-c2cccc(C(=O)O)c2)o1)c1c(C)[nH][nH]c1=O,21.1% (inactive),–
Cc1cc(S(=O)(=O)N2CCCOC2CNC(=O)C(=O)NCCc2ccco2)ccc1F (centres undefined),0.64% (inactive),–

SMILES,inhibition,inhibition [1]
COc1ccccc1OCCNC(=O)C(CCSC)NS(=O)(=O)c1ccccc1F (centres undefined),-7.2% (inactive),–
CC(Oc1ccccc1)C(=O)NNS(=O)(=O)c1ccc([N+](=O)[O-])cc1 (centres undefined),-1.92% (inactive),–
COc1ccc(-n2c(SCC(=O)Nc3cc(C)on3)nc3ccc(O)cc3c2=O)cc1OC,-6.42% (inactive),–
O=[N+]([O-])c1cccc(/C=N/N=C\c2ccccc2)c1,-0.78% (inactive),–
O=C1NC(=S)N/C1=C/c1cccc([N+](=O)[O-])c1,1.48% (inactive),–
O=C(O)c1cc(NCc2c(F)cccc2Cl)ccc1N1CCOCC1,-2.05% (inactive),–
NS(=O)(=O)c1ccc(NCc2c(F)cccc2Cl)cc1,4.17% (inactive),–
CN1CCC(=NNC(=O)c2ccco2)CC1,17.7% (inactive),–
Cc1ccccc1C(=O)NC(=S)Nc1ccc2[nH]c(=O)[nH]c2c1,-1.8% (inactive),–
C[C@H](CO)N1C[C@H](C)[C@@H](CN(C)S(=O)(=O)c2ccc(F)cc2)Oc2ccc(NS(=O)(=O)c3ccccc3)cc2C1=O,0.4% (inactive),–
Cc1c(N=C2C(=O)Nc3ccccc32)c(=O)n(-c2ccccc2)n1C,2.78% (inactive),–
CC1=CC(=Nc2c(C)n(C)n(-c3ccccc3)c2=O)C=C(C)C1=O,2.89% (inactive),–
CCC(C)C1=CC(=Nc2c(C)n(C)n(-c3ccccc3)c2=O)C=C(C(C)CC)C1=O (centres undefined),4.41% (inactive),–
Cc1c(N=c2scc(-c3ccccc3)n2C)c(=O)n(-c2ccccc2)n1C,-7.91% (inactive),–
CCC1CCCCN1C(=O)COc1ccc(S(=O)(=O)N2CCOCC2)cc1Cl (centres undefined),-7.51% (inactive),–
CCOC(=O)c1c(-c2ccccc2)oc2ccc(OCC(=O)O)cc12,-1.55% (inactive),–
CC1CCCCC1NC(=O)c1nnc(Cc2ccc(Cl)cc2)o1 (centres undefined),-2.17% (inactive),–
Cc1cc(-n2c(C)cc(C(=O)CSc3nncn3C(C)C)c2C)no1,-1.44% (inactive),–
COC(=O)c1ccc([C@H](NC(=O)c2ccco2)[C@]2(C)C[C@H]2C2CCCCC2)cc1,-7.21% (inactive),–
COc1ccc(C(=O)c2ccc(N3CCN(C(=O)c4ccc(F)cc4)CC3)c(F)c2)cc1Br,4.82% (inactive),–
O=C1Oc2ccccc2C(=O)/C1=C\N1CCN(c2ccccc2)CC1,-8.28% (inactive),–
Cc1ccccc1/C=C1\Oc2ccccc2C1=O,1.3% (inactive),–

SMILES,inhibition,inhibition [1]
Cc1cc(C(=O)NNC(=O)c2c(-c3c(Cl)cccc3Cl)noc2C)no1,0% (inactive),–
CCc1ccc(OCC(O)CN2CCN(c3ccc(OC)cc3)CC2)cc1 (centres undefined),-3.27% (inactive),–
O=C(c1ccccc1)c1ccc(Oc2ccc(C(=O)O)c(C(=O)O)c2)cc1,2.64% (inactive),-1.5%
CC(C)(C)C(=O)Nc1ccc(C(=O)Nc2cccc(Oc3ccc(C(=O)O)c(C(=O)O)c3)c2)cc1,9.79% (inactive),-1.52%
COc1cc(-c2nc3ccccn3c2/N=C/c2ccc(F)cc2)ccc1O,-1.47% (inactive),–
O=C(c1ccc2c3c(cccc13)CC2)C1CCCN(Cc2cccnc2)C1 (centres undefined),-8.53% (inactive),–
O=C(c1ccc2c3c(cccc13)CC2)C1CCCN(Cc2ccncc2)C1 (centres undefined),-3.47% (inactive),–
O=C(NCCO)C(=O)NCC(c1cccs1)S(=O)(=O)c1ccc(F)cc1 (centres undefined),0% (inactive),–
CC(C)C[C@@H](CNC(=O)OC(C)(C)C)NC(=O)c1nc[nH]c1C(=O)N[C@@H](CC(C)C)C(=O)CNC[C@H](CC(C)C)NC(=O)c1nc[nH]c1C(=O)N[C@@H](Cc1c[nH]c2ccccc12)C(=O)OC(C)(C)C,-7.03% (inactive),–
CC1(C)CC(=O)C=C(C(=O)N2CCCC(C(=O)c3cc(F)ccc3F)C2)O1 (centres undefined),-6.28% (inactive),–
CCN(C1CCCCC1)S(=O)(=O)CCNC(=O)c1ccc2c(c1)OCO2,-2.2% (inactive),–
c1ccc2c(-n3cccn3)cccc2c1,-11.8% (inactive),–
Cc1ccn(-c2cc(O)c(-n3ccc(C)n3)cc2O)n1,-6.11% (inactive),–
CCOc1ccccc1C(=O)OCC(=O)Nc1ccc(OC(F)F)cc1,0.68% (inactive),-8.52%
COc1ccccc1/C=C1\SC(=S)N(N2C(=O)CCCC2=O)C1=O,0% (inactive),–
COc1ccc(OC)c(/C=C2\SC(=S)N(NS(=O)(=O)c3ccccc3)C2=O)c1,43.4% (inactive),–
COc1ccccc1/C=C1\SC(=S)N(Nc2nc(C)cc(C)n2)C1=O,7.21% (inactive),–
COc1ccc(/C=C2\SC(=S)N(NS(=O)(=O)c3ccc(C)cc3)C2=O)c(OC)c1,16.5% (inactive),–
Cc1cc2cc(C#N)c(SCC(=O)Nc3nonc3C)nc2cc1C,3.66% (inactive),–
